Measurements as given in the supplement of paper PMC6555819.

Legend:
Assay in all cases: PBM binding z-score (relative to random genomic background probes); higher = stronger binding; sequences stand for … in GC…GCGATTGACAGCGTAGAATGAAGG
[1] = tested on: PPARg:RXRa DBDmut IVT, anti-RXR (DBD mutation: RXRa K156A/R161A, NR concentration 270 nM, RXRa partner concentration 90 nM)
Procedure, shortened: (§1)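 The probes on custom Agilent 4×180K protein-binding microarrays were double-stranded, with 34-nt variable regions bearing direct-repeat seeds, single-nucleotide variants, half-site ablations and random human genomic background sequences. Incubation lasted 1 h with ligand-free nuclear receptor dimers in PBS pH 7.4, 2% milk, 0.02% Triton X-100, 1 mM DTT, 0.2 mg/mL BSA and 0.4 mg/ml salmon testes DNA. Antibodies against each partner (one per run) detected bound dimers, and fluorescence scans were regression-normalized. Binding z-scores take the random background probes as reference.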

[2] = tested on: PPARg:RXRa IVT, anti-PPARg (NR concentration 270 nM, RXRa partner concentration 90 nM)
Procedure, shortened: as §1

[3] = tested on: PPARg DBDmut:RXRa IVT, anti-PPARg (DBD mutation: PPARg1 K132A/R137A, NR concentration 270 nM, RXRa partner concentration 90 nM)
Procedure, shortened: as §1

[4] = tested on: PPARg DBDmut IVT, anti-PPARg (DBD mutation: PPARg1 K132A/R137A, NR concentration 270 nM)
Procedure, shortened: as §1

[5] = tested on: PPARg homodimer (NR concentration 180 nM)
Procedure, shortened: as §1

[6] = tested on: PXR:RXRa (NR concentration 270 nM, RXRa partner concentration 90 nM)
Procedure, shortened: as §1

[7] = tested on: PXR homodimer (NR concentration 270 nM)
Procedure, shortened: as §1

[8] = tested on: RARa:RXR (NR concentration 270 nM, RXRa partner concentration 90 nM)
Procedure, shortened: as §1

[9] = tested on: RARa homodimer (NR concentration 270 nM)
Procedure, shortened: as §1

[10] = tested on: RARb:RXRa (NR concentration 270 nM, RXRa partner concentration 90 nM)
Procedure, shortened: as §1

[11] = tested on: RARb homodimer (NR concentration 270 nM)
Procedure, shortened: as §1

[12] = tested on: RARg:RXRa (NR concentration 270 nM, RXRa partner concentration 90 nM)
Procedure, shortened: as §1

[13] = tested on: RARg homodimer (NR concentration 270 nM)
Procedure, shortened: as §1

[14] = tested on: RXRa DBDmut IVT, anti-RXR (DBD mutation: RXRa K156A/R161A, NR concentration 90 nM)
Procedure, shortened: as §1

[15] = tested on: RXRa homodimer (NR concentration 180 nM)
Procedure, shortened: as §1

[16] = tested on: THRa:RXRa (NR concentration 90 nM, RXRa partner concentration 90 nM)
Procedure, shortened: as §1

[17] = tested on: THRa homodimer (NR concentration 90 nM)
Procedure, shortened: as §1

[18] = tested on: VDR:RXRa (NR concentration 270 nM, RXRa partner concentration 90 nM)
Procedure, shortened: as §1

[19] = tested on: VDR homodimer (NR concentration 270 nM)
Procedure, shortened: as §1

Sequence	PBM binding z-score [1]	PBM binding z-score [2]	PBM binding z-score [3]	PBM binding z-score [4]	PBM binding z-score [5]	PBM binding z-score [6]	PBM binding z-score [7]	PBM binding z-score [8]	PBM binding z-score [9]	PBM binding z-score [10]	PBM binding z-score [11]	PBM binding z-score [12]	PBM binding z-score [13]	PBM binding z-score [14]	PBM binding z-score [15]	PBM binding z-score [16]	PBM binding z-score [17]	PBM binding z-score [18]	PBM binding z-score [19]
TCATATAGGTAATACACGTGAAAGTCGGCATCTA	3.9	2.2	1.1	1.42	1.33	0.683	0.547	0.919	1.56	0.414	0.355	0.577	0.604	1.92	0.939	0.156	-0.0139	1.01	0.589
GCGGCTAGGTCAACTGATGGTCAGCTAAAGCTCG	3.34	3.06	-0.724	-1.01	1.76	1.59	-0.666	2.84	-0.107	4.36	3.7	5.19	5.19	1.17	2.84	2.95	0.698	1.28	-0.00796
CCTTACGGGTCATTCCAGGTTATAGCATCGGAGT	2.86	3.39	0.145	-0.0638	1.34	5.52	0.529	3.91	0.74	3.51	3.03	4.52	4.25	2.86	5.2	5.12	0.692	4.87	2.59
CGTCCAAGGTCAGCAGGTCAGTAAAAGCGACGTG	2.72	3.62	0.159	-0.726	3.33	3.43	0.607	4.46	0.549	5.51	4.97	6.32	6.68	2.49	5.07	3.97	2.48	–	1.81
ACTATTAGGTGAGACGAGGGCAACCGATAGGTTG	4.85	3.95	1.23	0.854	1.46	2.81	0.453	1.39	0.564	1.64	1.7	1.03	1.43	0.288	0.97	3.84	0.802	1.77	1.07
CCGACTGCGGCAGAAAGGTTACCATACCATCCGG	-0.1	0.0365	-0.709	-0.931	0.55	1.05	-0.0131	1.42	-0.186	1.29	1.92	0.857	0.647	-0.0879	1.57	1.02	0.00107	0.485	-0.0446
CGAACTAGGTCATCCAGCACAGTGAATACATTGA	8.26	8.11	2.99	2.39	1.64	1.47	0.241	2.25	0.526	3.71	2.79	4	4.55	2.13	2.92	2.85	1.13	2.34	1.16
AATACAGGGTCATCGTAGGCCAGCGTACGCACAG	2.7	4.3	1.13	2.04	1.67	4.77	0.406	4.77	0.478	4.55	3.68	5.61	4.89	2.94	6.47	4.79	1.37	5.21	3.03
CAGACTAGGTCACCGGAAGGTCAAAGTCCGCATG	7.28	7.61	0.753	0.84	6.86	5.81	1.7	6.81	2.04	5.34	5.55	8.29	7.56	1.74	6.56	4.37	2.62	5.78	3.42
TGAATGAGGTTAAAGATCAGAGAACGTGGCGTCG	1.89	3.53	1.38	0.333	0.79	2	0.0576	3.32	0.124	1.98	0.55	2.23	1.36	1.15	3.86	2.28	0.132	–	0.373
CCTACTGGGCCACGAAATGTCATTGATTCAGTGA	6.24	5.34	0.216	-0.527	0.759	-0.308	-0.533	0.0426	-0.591	0.57	0.607	0.2	0.479	-0.374	-0.0138	0.211	-0.319	-0.452	-0.54
TCGCCTAGGTCATTCAGGGGCCAGTATAGAAAGC	2.54	2.19	-0.243	-0.908	1.82	2.3	-0.0121	3.36	-0.254	3.96	3.67	6.06	4.29	2.42	2.95	3.52	1	3.06	1.4
GCAGACAGGTGAAACGCAGGTAACTCGGGGTGGC	0.722	0.559	-0.371	-1.17	-0.333	0.0221	-0.587	0.361	-1.06	0.754	0.185	0.966	0.131	-0.847	0.633	1.55	-0.0919	-0.198	-0.486
ATCGAAAGGACGACGAGGTGAGTATACACCGTTT	-0.481	0.315	0.774	0.683	-0.198	-0.109	-0.293	0.0451	0.198	1.1	0.685	1.09	1.42	-0.192	0.371	1.42	0.601	0.0992	0.0497
CGAACGAGGGCATGAGTTGATAGCGAATGCCGAT	3.22	2.24	-0.216	-0.415	0.483	0.461	-0.235	0.351	-0.349	1.97	0.689	1.25	1.69	2.41	1.09	1.09	-0.229	1.21	1.5
